According to PubChem BioAssay AID1159580 (chemical genetic matrix, 2015):
Where “and” joins values, the source holds several entries; their conditions need not be identical. Identical values can stand only once. The whole screen tested about 5,500 compounds, of which about 2,000 (36%) were called active. Another 18% or so got no clear call; they are omitted. No stated cut-off is given here; in the data, active means normalized growth mostly below about 0.91 (no sharp cut-off); inconclusive means no clear call, values can overlap the other calls; inactive means mostly above about 0.92. This is one part of the list.

Experiment: chemical genetic growth profiling, strain panel (AID 1159580);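 further: tested at 20 µM; growth read once vehicle control cultures reached saturation at 30 °C; 1 = growth at the plate median or of vehicle wells; lower values mean less growth of the strain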
Conditions: S. cerevisiae deletion strains, growth OD
[1] = locus YAL013W, strain DEP1, active compounds read low
[2] = locus YBR229C, strain ROT2, active compounds read low
[3] = locus YDL101C, strain DUN1, active compounds read low
[4] = locus YDR150W, strain NUM1, active compounds read low
[5] = locus YEL061C, strain CIN8, active compounds read low
[6] = locus YGR078C, strain PAC10, active compounds read low
[7] = locus YGR229C, strain SMI1, active compounds read low
[8] = locus YHR030C, strain SLT2, active compounds read low
[9] = locus YHR087W, strain rtc3, active compounds read low
[10] = locus YJL187C, strain SWE1, active compounds read low
[11] = locus YJR043C, strain POL32, active compounds read low
[12] = locus YJR075W, strain HOC1, active compounds read low
[13] = locus YLR039C, strain RIC1, active compounds read low
[14] = locus YLR058C, strain SHM2 (second series), active compounds read low
[15] = locus YLR085C, strain ARP6, active compounds read low
[16] = locus YLR262C, strain YPT6, active compounds read low
[17] = locus YML094W, strain GIM5, active compounds read low
[18] = locus YMR219W, strain ESC1, active compounds read low
[19] = locus YMR263W, strain SAP30, active compounds read low
[20] = locus YNL153C, strain GIM3, active compounds read low
[21] = locus YNL298W, strain CLA4 (second series), active compounds read low
[22] = locus YNL322C, strain KRE1, active compounds read low
[23] = locus YNR030W, strain Alg12, active compounds read low
[24] = locus YPL055C, strain LGE1, active compounds read low
[25] = locus YPL241C, strain CIN2, active compounds read low
[26] = locus YPR135W, strain CTF4, active compounds read low

Measured: normalized growth

CN1c2ccccc2C(=O)NC1c1ccc([N+](=O)[O-])s1 (centres undefined)
inactive: [1] 1 | [2] 0.988 | [3] 1.02 | [4] 1 | [5] 0.967 | [6] 1.02 | [7] 0.989 | [8] 1 | [9] 0.991 | [10] 0.996 | [11] 1.01 | [12] 1.02 | [13] 1.02 | [14] 0.995 | [15] 1.03 | [16] 1.05 | [17] 0.989 | [18] 0.995 | [19] 1 | locus YMR307W, strain GAS1, active compounds read low 1.01 | [20] 1.02 | [21] 1.01 | [22] 0.995 | [23] 0.988 | [24] 0.971 | [25] 1 | [26] 1.05

Cc1ccc([N+](=O)[O-])cc1S(=O)(=O)N(C)C
inactive: locus YAL040C, strain CLN3, active compounds read low 0.984 | locus YCL061C, strain MRC1 (second series), active compounds read low 1 | [4] 1.03 | locus YDR363W, strain ESC2, active compounds read low 0.972 | locus YER002W, strain NOP16, active compounds read low 1 | [20] 0.846 | locus YNL175C, strain NOP13, active compounds read low 0.996 | locus YNL197C, strain WHI3, active compounds read low 0.926 | locus YNL224C, strain SQS1, active compounds read low 0.979 | locus YOR083W, strain WHI5 (second series), active compounds read low 0.955 | [25] 0.998

O=[N+]([O-])c1ccc2c(c1)NC(c1ccc([N+](=O)[O-])s1)O2 (centres undefined)
active: [1] 0.0563 | [2] 0.0525 | locus YCL061C, strain MRC1, active compounds read low 0.0508 | [3] 0.0673 | locus YDL134C, strain PPH21, active compounds read low 0.0453 | [4] 0.0493 | [5] 0.049 | locus YGR052W, strain FMP48, active compounds read low 0.104 | [6] 0.0481 | [7] 0.0516 | [8] 0.0641 and 0.114 | locus YHR079C, strain IRE1, active compounds read low 0.11 | locus YHR082C, strain KSP1, active compounds read low 0.106 | [9] 0.0539 | locus YJL095W, strain BCK1, active compounds read low 0.1 | [10] 0.0478 | [11] 0.0509 | locus YJR066W, strain TOR1, active compounds read low 0.1 | [12] 0.0918 | locus YKL171W, strain NNK1, active compounds read low 0.387 | locus YKL203C, strain TOR2, active compounds read low 0.0984 | [13] 0.0606 | [14] 0.0478 | [15] 0.0638 | locus YLR113W, strain HOG1, active compounds read low 0.187 | [16] 0.0626 | [17] 0.0601 | [18] 0.0484 | [19] 0.0575 | [20] 0.0476 | locus YNL183C, strain NPR1, active compounds read low 0.108 | locus YNL207W, strain RIO2, active compounds read low 0.107 | [21] 0.0735 | [22] 0.0534 | [23] 0.063 | locus YOR119C, strain RIO1, active compounds read low 0.0996 | locus YOR231W, strain MKK1, active compounds read low 0.101 | [24] 0.0657 | [25] 0.0629 | locus YPL256C, strain CLN2, active compounds read low 0.17 | [26] 0.149
